Screening data from PubChem.
In the library only some 12% were active in any assay of this set; here they are far more common.
Sfp inh – qHTS Assay for Inhibitors of Bacillus subtilis Sfp phosphopantetheinyl transferase (PPTase); 4'-phosphopantetheinyl transferase ffp (Bacillus subtilis), Q9F4F7; Biochemical Sfp PPTase activity, qHTS; Potency, µM, for the others: largest response in the series, negative = inhibition, most hits filed as inhibitors; actives 3.5% (n = 310,000); AID 1490, 2009;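 note: the enzyme is Sfp with the accession as filed and its product quenches rhodamine fluorescence; 0% = enzyme reaction without inhibitor and -100% = no enzyme wells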
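Compounds were incubated with enzyme (final 15 nM) for 15 min at room temperature before substrate addition started the reaction. Fluorescence at 525 nm excitation, 598 nm emission was recorded immediately and after 30 minutes.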
BAZ2B inh – qHTS Assay for Inhibitors of BAZ2B | Bromodomain adjacent to zinc finger domain protein 2B (Homo sapiens), Q9UIF8 | AlphaScreen BAZ2B-H3K14Ac peptide displacement | Potency, µM (series often up to 114 µM), without a hit: at the top dose activity change, negative = inhibition, usual class: inhibitors | actives 4.4% (n = 360,000) | AID 504333, 2011; note: % is set by controls: 0 for no effect and ±100 for the full control effect; nearly all actives have a fitted effect of over 60% in size
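BAZ2B 50 nM plus b-H3(5-23)K14Ac 50 nM, PBS pH 7.4/0.01% Tween-20, 30 min RT; compound added (max 110 uM), 30 min RT; streptavidin donor/Ni-chelate acceptor beads 10 ug/mL final, 20 min dark; AlphaScreen read.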
G9a block – qHTS Assay for Inhibitors of Histone Lysine Methyltransferase G9a; Histone-lysine N-methyltransferase EHMT2 (Homo sapiens), Q96KQ7; G9a H3K9 monomethylation, AlphaScreen, 2 h; Potency, µM (series often up to 102 µM), for the others: at the top dose activity, negative = inhibition, usual class: inhibitors; actives 8.8% (n = 350,000); AID 504332, 2011; note: % is set by controls: 0 for no effect and ±100 for the full control effect; nearly all actives have a fitted effect of over 75% in size
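G9a (20 nM) preincubated 15 min RT with compounds, then 500 nM biotinylated H3K9 peptide and 20 uM SAM added; 2 h RT reaction. Monomethyl-H3K9 product detected by AlphaScreen with anti-H3K9me1 antibody, streptavidin donor and anti-rabbit IgG acceptor beads.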
L3MBTL1 block – qHTS Assay for the Inhibitors of L3MBTL1; Potency, µM (highest dose often 57.1 µM), inactives show at the highest dose activity, negative = inhibition, usual class: inhibitors; Lethal(3)malignant brain tumor-like protein 1 (Homo sapiens), Q9Y468; AlphaScreen L3MBTL1–H3K9me1 peptide binding; AID 485360, 2010; actives 0.66% (n = 230,000); note: % is set by controls: 0 for no effect and ±100 for the full control effect; nearly all actives have a fitted effect of over 60% in size
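AlphaScreen assay: L3MBTL1 (50 nM final) was preincubated 30 min at room temperature with biotinylated H3(1-15)K9me1 peptide (75 nM final), then 30 min with library compounds; streptavidin donor and nickel chelate acceptor beads (10 ug/mL final) added, 30 min dark.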
JMJD2A Tudor inh – qHTS Assay for Inhibitors of JMJD2A-Tudor Domain | actives 4.4% (n = 390,000) | Potency, µM (series often up to 114 µM), for inactives: top-dose activity change, negative = inhibition, usual class: inhibitors | AlphaScreen JMJD2A-Tudor / H3K4me3 peptide binding | Lysine-specific demethylase 4A (Homo sapiens), O75164; note: % is set by controls: 0 for no effect and ±100 for the full control effect; nearly all actives have a fitted effect of over 50% in size
HP1b binding inh – HTS for Inhibitors of HP1-beta Chromodomain Interactions with Methylated Histone Tails. Chromobox protein homolog 1 (Homo sapiens), P83916. AlphaScreen HP1-beta / biotin-H3K9me3 peptide binding. Potency, µM (titrated, usually from 114 µM), inactives show top-dose activity change, negative = inhibition, usual class: inhibitors. actives 0.56% (n = 390,000); note: nearly all actives have a fitted effect of over 70% in size
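HP1-beta protein (50 nM final) preincubated 30 min at room temperature with biotinylated H3(1-18)K9me3 peptide (50 nM) in PBS pH 7.4, 0.01% Tween-20, then compound added for 30 min. AlphaScreen streptavidin donor/nickel chelate acceptor beads (10 ug/mL final), 30 min dark, luminescence read.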
Starred values were filed as active, the others as inactive; u = inconclusive; x = no result shown; [ ] = dose if it differs, or a comment. Calls come from the whole dose curve; as a rule, active = well fitted curve in the direction sought with a large enough effect; inconclusive = small, poorly fitted or top-dose-only effect, or another doubt; inactive = no such curve, though single readings can be large; an effect the other way counts as inactive or inconclusive. Potency is the fitted concentration of half-maximal effect.

SMILES	Sfp inh	BAZ2B inh	G9a block	L3MBTL1 block	JMJD2A Tudor inh	HP1b binding inh
Cc1cccc(NC(=O)c2cc(NC(=O)c3ccccc3)ccc2N2CCCCC2)c1	23%	6%	0%	x	-16%	3%
CC[C@H](CC[C@H](C)[C@@H]1CC[C@@H]2[C@H]3CC=C4C[C@@H](O)CC[C@]4(C)[C@H]3CC[C@]21C)C(C)C	4%	x	23%[21.5 µM]	x	x	x
O=C(O)CC1S/C(=N/N=C/c2ccc(-c3ccc(Cl)c([N+](=O)[O-])c3)o2)NC1=O (centres undefined)	-18%	-25%	u	x	-27%	26%
Cc1ccc(-c2nc3ccc(Br)cn3c2Nc2ccc3c(c2)OCO3)o1	x	-9%	1%[59 µM]	x	-20%	5%
O=C(Nc1cccc(NC(=O)c2ccco2)c1)c1ccccc1	9%	-17%	-9%	x	-4%	2%
O=C(NNc1c(F)c(F)cc(F)c1F)c1ccc(Cl)nc1	12%	-21%	50µM*	x	-5%	25%
COc1ccc(N2CCn3c2nc2c3c(=O)n(CCCc3ccccc3)c(=O)n2C)c(OC)c1	19%	u	32µM*	-8%	u	-14%
CCNc1c(NC(=O)COc2ccc(Cl)cc2)c(=O)oc2ccccc12	17%	-20%	-7%	x	-24%	34%
CC(C)C(=O)N(c1ccc2oc(=O)sc2c1)S(=O)(=O)c1ccccc1	18µM*	-32%	3.2µM*	x	u	19%
CC(CNC(=O)CN1C(=O)COc2ccc(S(=O)(=O)N3CCCCCC3)cc21)c1ccccc1 (centres undefined)	x	u	-27%[59 µM]	x	-12%	28%
O=C(/C=C/c1ccccc1Cl)Nc1cccnc1	-10%	1%	19%	2%	-13%	17%
O=C(NCc1cc(C(F)(F)F)cc(C(F)(F)F)c1)C1CC(c2ccc(C(F)(F)F)cc2)=NO1 (centres undefined)	x	x	x	x	-9%	32%
CCn1c(COc2ccc(C)cc2)nnc1SCc1nc2ccccc2[nH]1	-1%	-31%	x	-6%	-32%	29%
Cc1nnc(SCC(=O)Nc2ccc3[nH]c(=O)[nH]c3c2)s1	x	-5%	u	4%	-13%	31%
O=C(NNc1nc2c(F)cc(F)cc2s1)C1COc2ccccc2O1 (centres undefined)	12%	0%	40%	0%	-10%	53%
O=C1CSc2ccccc2N1	x	x	x	x	-23%	37%
c1ccc(-c2ccccc2OCCCN2CCOCC2)cc1	-8%	18µM*	x	-13%	7.9µM*	u
O=c1c(-c2ccccc2)[n+]([O-])c2ccccc2n1O	40µM*	u	u	x	u	-5%
Cc1cc(/C=C2/SC(=S)N(c3ccc([N+](=O)[O-])cc3)C2=O)c(C)n1-c1cccnc1	-27%	u	10µM*	-3%	u	-31%
CCOC(=O)CNC(=O)N1CCc2cc(S(=O)(=O)N3CCC(C)CC3)ccc21	x	4%	-1%[59 µM]	x	-10%	17%
Cc1cccc(Nc2nc(CC(=O)O)cs2)c1	u	u	u	11%	-35%	-17%
Cc1n[nH]c(=S)n1/N=C/c1c(O)ccc2ccccc12	63µM*	-13%	x	-5%	u	43%
CC(CN(C)C)CN1c2ccccc2Sc2ccc(C(F)(F)F)cc21 (centres undefined)	-7%	x	-46%[12.7 µM]	x	x	x
CN(C)c1ccc(N=Cc2nc(-c3ccccc3)oc2OC(=O)c2cccc(Cl)c2)cc1	u	-11%	8.9µM*	-14%	-25%	-1%
Nc1nc(NCc2ccco2)nc(N2CCCC2)c1[N+](=O)[O-]	5%	71µM*	x	-10%	-26%	-9%
SMILES	Sfp inh	BAZ2B inh	G9a block	L3MBTL1 block	JMJD2A Tudor inh	HP1b binding inh
Cc1oc(-c2cccc(Cl)c2)nc1CN1CCCC(C(=O)NCc2ccc(F)cc2)C1 (centres undefined)	x	-37%	u	x	-35%	6%
COc1ccc(C(=O)Oc2ccc3oc(=O)sc3c2)cc1	50µM*	3%	u	x	-5%	32%
CCn1c(-c2cc(-c3ccc(C)cc3)nc3ccccc23)n[nH]c1=S	-9%	u	8.9µM*	-17%	-33%	-16%
Cc1c2cc(O)c(=O)cc-2oc2cc(O)c(O)cc12	40µM*	4.5µM*	7.9µM*	2.8µM*	1.4µM*	0.71µM*
CC(C)(C)c1ccc(-c2csc(NNC3=NCCCCC3)n2)cc1	50µM*	u	13µM*	x	u	u
COc1ccc(CN2CCN(Cc3ccccc3F)CC2)c(OC)c1	u	20µM*	50µM*	x	1.3µM*	u
C=CCN1C(=O)C(CC(=O)O)SC1=Nc1ccc(N=Nc2ccccc2)cc1 (centres undefined)	-8%	40µM*	40µM*	x	u	-17%
CC(C)CN(C(=O)COC(=O)C(C)N1C(=O)c2ccccc2C1=O)c1c(N)n(Cc2ccccc2)c(=O)[nH]c1=O (centres undefined)	x	3%	35µM*	5%	-1%	12%
COc1ccc(S(=O)(=O)NCc2ccncc2)cc1NC(=O)c1ccccc1C	x	12%	8.9µM*	2%	-23%	3%
CCOc1ccccc1N1CCN(S(=O)(=O)c2ccc3c4c(cccc24)C(=O)N3)CC1	-1%	50µM*	u	x	56µM*	-16%
CC1=C(C(=O)OCCCBr)C(c2ccc3c(c2)OCO3)NC(=O)N1 (centres undefined)	-3%	-35%	50µM*	2%	-12%	34%
Cc1ccccc1CN1CCN(S(C)(=O)=O)CC1	15%	0%	-1%[59 µM]	-7%	-9%	7%
COCCNC(=O)c1cccc(-n2c(C)nc3cccnc32)c1	x	-4%	-3%[59 µM]	x	-5%	21%
S=C(c1ccc(-c2ccccc2Cl)o1)N1CCCCC1	40µM*	u	u	u	u	u
